# Several values for one entry are separate records, joined by “and”; a condition that tells them apart may be missing. Equal values may be shown once. Results filed as inconclusive are left out. Activity calls are given as the source filed them. Unless noted, the limit is not given here; nearly all actives have AC50 up to about 26 µM. Where a SMILES comes first, the peptide text is derived from it. [ ]: non-standard residue; d: D form. The star is where a group is joined. Sta = CC(C)C[C@H](N)[C@@H](O)CC(=O)O; Isovaleryl = CC(C)CC(=O)*
# Legend:
# [1] = growth inhibition of DIPG glioma cells, dose response, cell-based, JHH-DIPG-1, MIPE4.0, CellTiter-Glo, qHTS (AID 1347062; cut-off not given, nearly all actives have AC50 up to about 27 µM;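 as to AC50: cells exposed to compound for two days before readout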); conditions: JHH-DIPG-1 viability, CellTiter-Glo ATP luminescence
# [2] = growth inhibition of DIPG glioma cells, dose response, cell-based, SU-DIPG-IV, MIPE4.0, CellTiter-Glo, qHTS (AID 1347063; cut-off not given, nearly all actives have AC50 up to about 30 µM;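 also: compound exposure lasted 48 hours before the viability readout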); conditions: SU-DIPG-IV viability, CellTiter-Glo ATP luminescence
# [3] = growth inhibition of DIPG glioma cells, dose response, cell-based, SU-DIPG-XIII, MIPE5.0, CellTiter-Glo, qHTS (AID 1347064; cut-off not given, nearly all actives have AC50 up to about 23 µM;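 as to AC50: cells exposed to compound for 48 hours before the viability read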); conditions: SU-DIPG-XIII viability, CellTiter-Glo ATP luminescence
# [4] = JHH-DIPG-1 glioma cell viability, MIPE5.0 library, CellTiter-Glo luminescence, qHTS (AID 1347067); conditions: JHH-DIPG-1 glioma viability, CellTiter-Glo ATP luminescence;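 also: cells exposed to compound for 48 hours before readout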
# [5] = modifiers of HSF1 nuclear foci, imaging, Selleck Cancer Library (AID 1347162; in the data active = plate-normalised HSF1 focus index below about 0.46); conditions: human cells, at 10 µM; SSMD: measured here: HSF1 foci SSMD mean; cell count: measured here: cell number; plate-normalised HSF1 focus index: stronger effect = lower value
# [6] = LFS_MB_P medulloblastoma growth inhibition, cell-based, chromothripsis tumors, cisplatin or BGB combos (AID 1671449; in the data active = inhibition above about 80%;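 also: cells exposed for 96 hours; 0% = vehicle DMSO and 100% = killing by high DMSO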); conditions: LFS_MB_P medulloblastoma cells
# [7] = HDN33 neuroblastoma growth inhibition, cell-based, chromothripsis tumors, cisplatin or BGB combos (AID 1671450; in the data active = inhibition above about 80%;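 also: cells exposed to compound for four days; 0% = vehicle DMSO and 100% = cell killing by high DMSO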); conditions: HDN33 neuroblastoma cells, stronger effect = higher value
# [8] = ICB984 medulloblastoma cell growth inhibition, synergistic combos for chromothripsis tumors, cisplatin or BGB combos (AID 1671451; call rule not given here;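 also: cells exposed for 96 hours before readout; 0% = vehicle DMSO and 100% = killing by high DMSO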); conditions: ICB984 medulloblastoma cells, drug combinations, stronger effect = higher value
# [9] = HTB85 osteosarcoma cell growth inhibition, synergistic combos for chromothripsis tumors, BGB or cisplatin IC20 combos (AID 1671453; in the data active = inhibition above about 80%;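 also: cells exposed for 96 hours before readout; 0% = vehicle DMSO and 100% = high DMSO killing control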); conditions: HTB85 osteosarcoma cells, drug combinations, stronger effect = higher value
# [10] = MDA-MB-436 breast carcinoma cell growth inhibition, synergistic combos for chromothripsis tumors, BGB or cisplatin combos (AID 1671458; call rule not given here;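 also: cells exposed for 96 hours; 0% = vehicle DMSO and 100% = killing by high DMSO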); conditions: MDA-MB-436 breast carcinoma growth inhibition, drug combinations, stronger effect = higher value
# [11] = growth inhibition of BT084 medulloblastoma cells, cell-based, ICGC_MB145, cisplatin and BGB IC40 combos (AID 1671461; in the data active = inhibition above about 80%;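 also: cells exposed to drugs for 96 hours; 0% = vehicle DMSO and 100% = high DMSO full killing control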); conditions: drug combinations, stronger effect = higher value
# [12] = growth inhibition of RCMB18 medulloblastoma cells, cell-based, cisplatin and BGB IC40 combos (AID 1671462; in the data active = inhibition above about 80%;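 also: cells exposed to compound for four days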); conditions: stronger effect = higher value
# [13] = growth inhibition of CRL1545 osteosarcoma cells, cell-based, cisplatin and BGB IC20 combos (AID 1671464; in the data active = inhibition above about 80%;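 also: cells exposed to compound for 96 hours before readout; 0% = vehicle DMSO and 100% = high DMSO killing control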); conditions: stronger effect = higher value
# [14] = viability loss in pontine glioma line – cell-based, SU-DIPG-XXV, MIPE5.0, CellTiter-Glo, qHTS, dose response (AID 1347065); conditions: CellTiter-Glo ATP luminescence;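 also: cells exposed to compound for 48 hours before ATP readout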
# [15] = hESC survival regulators, cell-based (AID 493140; call rule not given here;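 also: cells exposed to compounds for four days before counting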); conditions: human embryonic stem cell survival screen; stronger effect = higher value
# [16] = biological target: Mitogen-activated protein kinase 7 (Homo sapiens) (UniProt Q13164); experiment: ERK5 transactivation activators in reporter cells, primary screen, cell-based, HTS (AID 1508626;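 active = luciferase signal above three times the same-plate solvent-only control wells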;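 also: luciferase driven by Gal4-ERK5 fusion binding five Gal4 sites before minimal TATA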); conditions: HeLa Gal4-ERK5 transactivation, 18 h, at 5 µM, stronger effect = higher value
# [17] = tested on: Hepatitis C virus NS3 helicase; experiment: HCV NS3 helicase inhibitors, primary screen, biochemical, fluorescence polarization, LOPAC1280 library (AID 687035; in the data active = inhibition above about 37%); conditions: Purified HCV NS3 helicase, Cy5-dT15 ssDNA binding fluorescence polarization; stronger effect = higher value; concentration not given here
# [18] = Cy5 fluorescence quenching or enhancement artefacts, artefact control for HCV NS3 helicase inhibitor project, biochemical, LOPAC1280 (AID 687037; call rule not given here); conditions: Cy5-DNA-NS3h complex fluorescence interference counterscreen
# [19] = phospholipid biosynthesis inhibitors in animal cells, primary screen, cell-based, LOPAC library, screen 4 (AID 1347384; call rule not given here); conditions: phospholipid biosynthesis inhibition screen, at 10 µM
# [20] = circadian clock period modulators, cell-based, LOPAC library, luminescence reporter (AID 2774; call rule not given here;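 also: values are relative to mean of DMSO wells on each plate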); conditions: circadian reporter cells, at 7 µM, actives lie on both sides
# [21] = measured here: with BGB IC20 combination, at 0.5 µM
# [22] = measured here: with cisplatin IC20 combination, at 0.5 µM
# Sequence of Mitogen-activated protein kinase 7 (Homo sapiens) (Q13164 whole entry, looked up, the tested form may be a part): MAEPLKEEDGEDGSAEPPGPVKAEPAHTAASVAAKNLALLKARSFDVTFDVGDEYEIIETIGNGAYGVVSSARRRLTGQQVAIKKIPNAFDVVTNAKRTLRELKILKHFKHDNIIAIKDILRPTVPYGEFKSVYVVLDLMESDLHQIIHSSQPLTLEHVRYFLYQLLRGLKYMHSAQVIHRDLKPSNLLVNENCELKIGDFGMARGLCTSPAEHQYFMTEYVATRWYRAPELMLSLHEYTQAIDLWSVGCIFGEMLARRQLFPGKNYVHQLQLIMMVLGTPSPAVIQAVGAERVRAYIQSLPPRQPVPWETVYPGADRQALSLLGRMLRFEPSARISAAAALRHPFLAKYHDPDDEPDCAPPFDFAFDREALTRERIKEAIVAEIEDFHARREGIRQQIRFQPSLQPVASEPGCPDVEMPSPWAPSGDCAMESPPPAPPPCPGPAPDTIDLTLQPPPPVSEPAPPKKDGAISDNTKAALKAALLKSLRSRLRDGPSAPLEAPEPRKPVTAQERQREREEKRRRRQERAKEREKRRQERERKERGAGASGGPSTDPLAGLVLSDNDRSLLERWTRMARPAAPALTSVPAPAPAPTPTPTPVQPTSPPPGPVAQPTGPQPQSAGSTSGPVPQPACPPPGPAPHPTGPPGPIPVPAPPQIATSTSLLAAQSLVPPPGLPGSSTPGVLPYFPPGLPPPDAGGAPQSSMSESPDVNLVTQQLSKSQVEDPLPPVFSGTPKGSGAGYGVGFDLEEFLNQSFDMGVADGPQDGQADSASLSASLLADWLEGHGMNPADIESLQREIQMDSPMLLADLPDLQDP
structure (smiles),measurement,setting,value
CCCCCOC(=O)Nc1nc(=O)n([C@@H]2O[C@H](C)[C@@H](O)[C@H]2O)cc1F,outcome,[1],inactive
same,outcome,[2],inactive
same,outcome,[3],inactive
same,outcome,[4],inactive
same,SSMD,[5],2.2
same,cell count,[5],7640
same,plate-normalised HSF1 focus index,[5],1.08 (inactive)
same,inhibition,"[6]; at 0.5 µM, stronger effect = higher value",1.4% (inactive) and -21.9% (inactive)
same,inhibition,"[6]; measured here: combination with BGB IC20, at 0.005 µM",-14.6% and -21.7%
same,inhibition,"[6]; measured here: combination with BGB IC40, at 0.005 µM",-20.4% and -20.9%
same,inhibition,"[6]; measured here: combination with BGB IC40, at 0.05 µM",-19.6% and -29%
same,inhibition,"[6]; measured here: combination with cisplatin, at 0.5 µM, stronger effect = higher value",-27.7% and -33.8%
same,inhibition,"[6]; measured here: combination with cisplatin, at 5 µM, stronger effect = higher value",-25.5% and -51.4%
same,inhibition,"[7]; BGB combo, at 5 µM",-43.4% and -24%
same,inhibition,[7]; at 0.5 µM,-46.5% (inactive) and -7.86% (inactive)
same,inhibition,"[7]; cisplatin combo, at 5 µM",-42.6% and -1.99%
same,inhibition,[7]; [21],-56.7% and -7.65%
same,inhibition,[7]; [22],-38% and 1.73%
same,inhibition,"[7]; single agent, at 5 µM",-49.4% and -2.05%
same,inhibition,"[8]; BGB IC20 combo, at 0.005 µM",4.24% and 4.65%
same,inhibition,"[8]; BGB IC40 combo, at 0.005 µM",-24.4% and -11%
same,inhibition,"[8]; BGB IC40 combo, at 0.05 µM",-29.4% and -22.1%
same,inhibition,[8]; at 0.5 µM,-39.5% (inactive) and -17.6% (inactive)
same,inhibition,"[8]; cisplatin combo, at 0.05 µM",-33% and -26.5%
same,inhibition,"[8]; cisplatin combo, at 0.5 µM",-46.4% and -4.14%
same,inhibition,"[8]; cisplatin combo, at 5 µM",-48.1% and -27.4%
same,inhibition,"[8]; measured here: 5 uM single agent, at 5 µM",-17.2% and -23.5%
same,inhibition,[9]; at 0.5 µM,-24.5% (inactive) and -10.3% (inactive)
same,inhibition,"[9]; measured here: with BGB IC20, at 0.5 µM",-20% and -11.5%
same,inhibition,"[9]; measured here: with BGB IC20, at 5 µM",-100% and -18.6%
same,inhibition,"[9]; measured here: with cisplatin IC20, at 0.5 µM",-35.2% and -21.3%
same,inhibition,"[9]; measured here: with cisplatin IC20, at 5 µM",-30% and -33.3%
same,inhibition,"[9]; single agent, at 5 µM",-21% and -4.05%
same,inhibition,[10]; at 0.5 µM,-36.5% (inactive) and -2.12% (inactive)
same,inhibition,"[10]; measured here: BGB combination, at 0.5 µM",-31.4% and -6.87%
same,inhibition,"[10]; measured here: BGB combination, at 5 µM",-29.8% and -7.46%
same,inhibition,"[10]; measured here: cisplatin combination, at 0.5 µM",-50.7% and -2.06%
same,inhibition,"[10]; measured here: cisplatin combination, at 5 µM",-40.9% and -28%
same,inhibition,[11]; at 0.5 µM,-20.5% (inactive) and -7.04% (inactive)
same,inhibition,"[11]; cisplatin combination, at 0.5 µM",-5.51% and -26.5%
same,inhibition,"[11]; cisplatin combination, at 5 µM",-19.4% and -8.1%
same,inhibition,"[11]; measured here: BGB IC40 combination 0.05 uM, at 0.05 µM",-7.71% and -17.1%
same,inhibition,"[11]; single agent, at 5 µM",-28.9% and -3.19%
same,inhibition,[12]; at 0.5 µM,-0.93% (inactive) and -5.48% (inactive)
same,inhibition,"[12]; cisplatin combo, at 5 µM",-35.1% and -36.1%
same,inhibition,"[12]; measured here: BGB IC40 combination, at 0.05 µM",-29.7% and -0.207%
same,inhibition,"[12]; measured here: combination with cisplatin, at 0.5 µM",-33.1% and 15.5%
same,inhibition,"[12]; single agent, at 5 µM",-11.2% and -19.2%
same,inhibition,[13]; at 0.5 µM,-52.6% (inactive) and -13.7% (inactive)
same,inhibition,[13]; [21],-42.3% and -20.5%
same,inhibition,[13]; [22],-61.3% and -12%
same,inhibition,"[13]; single agent, at 0.05 µM",-66.9% and -17.4%
same,inhibition,"[13]; single agent, at 5 µM",-52.4% and -6.48%
CCC(C)(Oc1ccc(C2(c3ccc(OC(C)(CC)C(=O)O)cc3)CCCCC2)cc1)C(=O)O (stereo not drawn),outcome,[1],inactive
same,outcome,[2],inactive
same,outcome,[3],inactive
same,outcome,[14],inactive
same,outcome,[4],inactive
CC(C)CC(=O)N[C@H](C(=O)N[C@H](C(=O)N[C@@H](CC(C)C)[C@@H](O)CC(=O)N[C@@H](C)C(=O)N[C@@H](CC(C)C)[C@@H](O)CC(=O)O)C(C)C)C(C)C (Isovaleryl-VV[Sta]A[Sta]-OH),outcome,[1],inactive
same,outcome,[2],inactive
same,outcome,[3],inactive
same,outcome,[14],inactive
same,outcome,[4],inactive
CNC(=O)c1cc(Oc2ccc(NC(=O)Nc3ccc(Cl)c(C(F)(F)F)c3)cc2)ccn1,AC50,[1],18.7 µM (active)
same,AC50,[2],20.9 µM (active)
same,AC50,[14],10.5 µM (active)
same,AC50,[4],4.17 µM (active)
same,SSMD,[5],0.678
same,cell count,[5],6960
same,plate-normalised HSF1 focus index,[5],1.05 (inactive)
CC(=O)[C@H]1CC[C@H]2[C@@H]3CC=C4C[C@@H](O)CC[C@]4(C)[C@H]3CC[C@]12C,survival,[15],9.33 (inactive)
same,outcome,[1],inactive
same,outcome,[2],inactive
same,outcome,[3],inactive
same,outcome,[4],inactive
same,luciferase signal,[16],44 AU (inactive)
CC(C)C[C@H](NC(=O)[C@H](Cc1ccccc1)NC(=O)c1cnccn1)B(O)O,AC50,[1],0.0209 µM (active)
same,AC50,[2],0.00833 µM (active)
same,AC50,[14],0.00662 µM (active)
same,AC50,[4],0.0263 µM (active)
same,SSMD,[5],3.94
same,cell count,[5],7530
same,plate-normalised HSF1 focus index,[5],1.14 (inactive)
COC(=O)C1=C(C)NC(C)=C(C(=O)OCCCN2CCC(c3ccccc3)(c3ccccc3)CC2)C1c1cccc([N+](=O)[O-])c1 (stereo not drawn),outcome,[1],inactive
same,outcome,[2],inactive
same,AC50,[3],13.2 µM (active)
same,AC50,[14],8.33 µM (active)
Nc1ccn(C[C@@H](CO)OCP(=O)(O)O)c(=O)n1,outcome,[1],inactive
same,outcome,[2],inactive
same,outcome,[3],inactive
same,outcome,[14],inactive
same,outcome,[4],inactive
Cc1[nH]c(=O)c(C#N)cc1-c1ccc2nccn2c1,inhibition,[17],-1% (inactive)
same,fluorescence ratio (interference),[18],1 (inactive)
same,outcome,[1],inactive
same,outcome,[2],inactive
same,outcome,[14],inactive
same,outcome,[4],inactive
same,outcome,[19],inactive
CC(=O)SC[C@@H](C)C(=O)N1CCC[C@H]1C(=O)N[C@@H](Cc1ccccc1)C(=O)O,outcome,[1],inactive
same,outcome,[2],inactive
same,outcome,[4],inactive
O=c1[nH]c(=O)n([C@H]2C[C@H](O)[C@@H](CO)O2)cc1I,outcome,[1],inactive
same,outcome,[2],inactive
Nc1ccn(C2CO[C@H](CO)O2)c(=O)n1 (stereo partly drawn),outcome,[1],inactive
same,outcome,[2],inactive
same,outcome,[3],inactive
same,outcome,[14],inactive
same,outcome,[4],inactive
Cc1oc(=O)oc1CN1CCN(c2cc3c(cc2F)c(=O)c(C(=O)O)c2n3C(C)S2)CC1 (stereo not drawn),outcome,[1],inactive
same,outcome,[2],inactive
same,outcome,[3],inactive
same,outcome,[14],inactive
same,outcome,[4],inactive
CC1(COc2ccc(CC3SC(=O)NC3=O)cc2)CCCCC1 (stereo not drawn),survival,[15],117 (inactive)
CS(=O)(=O)CCNCc1ccc(-c2ccc3ncnc(Nc4ccc(OCc5cccc(F)c5)c(Cl)c4)c3c2)o1,AC50,[1],18.7 µM (active)
same,AC50,[2],11.8 µM (active)
same,AC50,[3],18.6 µM (active)
same,AC50,[14],13.2 µM (active)
same,AC50,[4],20.9 µM (active)
C[C@@H](NCCCc1cccc(C(F)(F)F)c1)c1cccc2ccccc12,outcome,[1],inactive
same,outcome,[2],inactive
same,AC50,[3],18.6 µM (active)
same,AC50,[14],14.8 µM (active)
same,AC50,[4],16.6 µM (active)
CCCCCCCCCCCCCCCC(=O)NCCO,period change,[20],0.19 h (inactive)
same,survival,[15],109 (inactive)
same,inhibition,[17],-7% (inactive)
same,fluorescence ratio (interference),[18],1 (inactive)
CC(C)C[C@H](NC(=O)[C@H](CCc1ccccc1)NC(=O)CN1CCOCC1)C(=O)N[C@@H](Cc1ccccc1)C(=O)N[C@@H](CC(C)C)C(=O)[C@@]1(C)CO1,AC50,[1],0.0187 µM (active)
same,AC50,[2],0.0235 µM (active)
same,AC50,[3],0.00742 µM (active)
same,AC50,[14],0.00525 µM (active)
same,AC50,[4],0.0105 µM (active)
N#Cc1c(N(CC(=O)O)CC(=O)O)sc(C(=O)O)c1CC(=O)O,outcome,[3],inactive
same,outcome,[14],inactive
same,outcome,[4],inactive
CCOC(=O)c1ccc(C#Cc2ccc3c(c2)C(C)(C)CCS3)nc1,outcome,[1],inactive
